Most compounds without a hit are left out; they make up all but 4% or so of the library.
D1 antagonist: Antagonist of Human D 1 Dopamine Receptor: qHTS; D(1A) dopamine receptor (Homo sapiens), P21728; HEK293 TREx D1 cells, calcium flux, dopamine EC80; active compounds read low; activity change, negative = inhibition, % at 10 µM; hit rate 3.2% among 360,000; AID 504652, 2011; in the data active means activity change below about -30%; further: on the % scale 0 is the no-effect control and ±100 the full control effect
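Cells carrying a force-coupled, tetracycline-inducible human D1 receptor report calcium flux. Each well gets a 10 s baseline, compound with 180 s monitoring, then an EC80 dopamine stimulus with a second 180 s kinetic read.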
D1 potentiator: Potentiators of Human D1 Dopamine Receptor: qHTS | D(1A) dopamine receptor (Homo sapiens), P21728 | HEK293 TREx D1 cells, calcium flux, dopamine EC20 potentiation | potentiation, % at 10 µM | hit rate 0.036% among 360,000 | AID 504651, 2011; in the data active means potentiation above about 30%; further: 0% is about no effect
TRHR agonist: qHTS for Small Molecule Agonists and Allosteric Enhancers of Human TRH Receptor: Primary Screen for Agonists | hit rate 0.18% among 360,000 | activation, % at 2 µM | TRHR cells, calcium flux fluo-8, FDSS agonist mode; further: 0% is about no effect
Target sequence (P34981 whole entry, looked up): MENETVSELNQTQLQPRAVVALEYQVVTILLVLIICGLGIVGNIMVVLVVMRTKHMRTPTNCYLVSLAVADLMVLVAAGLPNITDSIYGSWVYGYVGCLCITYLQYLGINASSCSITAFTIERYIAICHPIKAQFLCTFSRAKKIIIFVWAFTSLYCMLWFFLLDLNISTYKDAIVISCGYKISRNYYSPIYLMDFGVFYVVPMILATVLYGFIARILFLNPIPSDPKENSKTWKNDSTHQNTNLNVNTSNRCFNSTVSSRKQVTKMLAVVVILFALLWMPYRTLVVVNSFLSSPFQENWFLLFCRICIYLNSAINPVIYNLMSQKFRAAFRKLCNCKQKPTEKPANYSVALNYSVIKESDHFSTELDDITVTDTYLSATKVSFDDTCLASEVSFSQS
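In this calcium-flux screen, cells bearing human TRHR are dye-loaded with fluo-8, baselined for 10 cycles, then exposed to library compounds; positive kinetic calcium responses during the agonist phase mark hits, with TRH as control.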
TRHR PAM: qHTS for Small Molecule Agonists and Allosteric Enhancers of Human TRH Receptor: Primary Screen for Enhancers. enhancement, % at 2 µM. TRHR cells, fluo-8 calcium fluorescence, EC20 TRH enhancement. Thyrotropin-releasing hormone receptor (Homo sapiens), P34981. AID 493056, 2011. hit rate 0.66% among 360,000; in the data active means enhancement above about 30%; further: 0% is about no effect
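TRHR-expressing cells loaded with fluo-8 calcium dye were read kinetically (ex 480/em 530) during compound addition, then stimulated with an EC20 of TRH (10 nM final). Enhancement of the Gq-mediated intracellular calcium response was scored.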
D1 agonist: Allosteric Agonists of the Human D1 Dopamine Receptor: qHTS; D(1A) dopamine receptor (Homo sapiens), P21728; HEK293 T-REx D1 cells, calcium flux, agonist mode; activation, % at 2 µM; hit rate 1% among 360,000; further: 0% is about no effect
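Agonism was scored from calcium flux recorded over 180 s (1 read/s) after pintool compound addition, following a 10-cycle baseline. Cells were inducible force-coupled HEK293 TREx D1, plated overnight at 30 C and loaded with no-wash calcium dye.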
Glioma ERSR ind: qHTS for Inducers of the Endoplasmic Reticulum Stress Response (ERSR) in Human Glioma: qHTS | U87-MG GRP78 promoter luciferase reporter, 16 h | Potency, µM, for inactives: top-dose activation, usual class: activators | AID 602332, 2012 | hit rate 0.02% among 420,000; active means well fitted activation curve with a large enough effect; further: potency means the concentration at half of the fitted maximal effect; series mostly up to about 76 µM; % of control where 0% means no effect; nearly all actives have a fitted effect of over 35% in size
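Stably transfected U87-MG glioma cells carrying a GRP78-based luciferase sensor; 16 h compound incubation. Luminescence end-point read 10 min after Bright-Glo addition at room temperature.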
The depositor's hits bear a star; . = no result shown; ! = not active in a repeat. Unless noted, no stated cut-off is given here; in the data, active means activation above about 30%; inactive means the rest.

SMILES	D1 antagonist	D1 potentiator	TRHR agonist	TRHR PAM	D1 agonist	Glioma ERSR ind
Cc1ccccc1C(=O)NCCc1sc(-c2ccc(Cl)cc2)nc1C	-37.6*	-3.4	-0.5	2.0	2.3	-2.3%
CC1Cc2cc(/C(O)=C3/C(=O)C(=O)N(CCCN(C)C)C3c3ccncc3)ccc2O1 (configuration not stated)	-1.4	-9.5	0.3	-4.6	2.7	-0.7%
CCc1ccc(-n2c(=O)c3c(C)c(C(=O)N(C)C)sc3n(CC(=O)NCC3CCCO3)c2=O)cc1 (configuration not stated)	4.0	1.4	-0.2	10.8	1.6	-2.5%
O=[N+]([O-])c1cccc(NC(=S)NCCc2ccccc2)c1	-2.2	-4.6	-0.8	-2.4	43.3*	1.7%
Cc1ccc(CNC(=O)CN2CCN(Cc3ccc(C)cc3)C2=O)cc1	8.7	-1.4	-1.9	-5.2	0.6	-2.3%
Cc1ccc(S(=O)(=O)c2cn(Cc3ccccc3)c3cc(N4CCCCC4)c(F)cc3c2=O)cc1	-12.3	-3.4	0.7	1.7	-0.8	-3.1%
Cc1nnc(SCCn2c(N3CCN(C)CC3)nc3c2c(=O)[nH]c(=O)n3C)s1	-0.5	-8.2	0.3	40.7*	2.1	-3.6%
COC1OC(CO)C(N(C)C(C)=O)C1O (configuration not stated)	.	.	.	.	.	-5.4%
CC1(NC(=O)c2cccc(S(=O)(=O)N3CCCc4ccccc43)c2)CCS(=O)(=O)C1 (configuration not stated)	-83.1*	2.9	-0.1	-4.0	0.7	-4.4%
C=CCn1cc(/C=N/N2C(=O)C3C4C=CC(C4)C3C2=O)c2ccccc21 (configuration not stated)	-5.8	-3.3	-0.1	-1.6	0.1	1.9%
COc1ccc(CNC(=O)C2CCCN(S(=O)(=O)N(C)c3ccc(F)cc3)C2)cc1OC (configuration not stated)	-26.6	-5.9	-0.2	-1.6	3.7	-2.4%
COc1ccccc1C(=O)NNC(=O)CN(C)S(=O)(=O)c1ccc(Cl)cc1	.	.	.	.	.	-1.7%
O=C(Nc1cccc(-n2cnnn2)c1)c1cc(Cl)ccc1Cl	-44.1*	-10.2	-0.5	0.1	4.8	12.2%
CCSCCOC(=O)C1=C(C)NC(=O)NC1c1ccc2c(c1)OCO2 (configuration not stated)	-9.4	-4.3	-0.2	36.6*	2.0	-1.4%
CCOC(=O)c1cc2c(=O)n3ccccc3nc2n(C(C)C)c1=NC(=O)C(C)(C)Oc1ccc(Cl)cc1	-39.8*	-0.6	-0.2	1.7	-1.3	-0.9%
N#C/C(=C\c1ccc(N2CCOCC2)o1)C(=O)NC1CCCCC1	-2.7	-3.7	25.8	0.6	68.8*	1.9%
CCOc1cc(S(=O)(=O)n2ccc(C)n2)ccc1Br	-36.9*	-5.6	0.1	-13.7	7.6	-1.8%
CCN(CC)C(=O)C1CCN(Cc2ccc(OCc3ccccc3)cc2)CC1	-8.0	-1.0	1.7	-0.9	13.6	6.3%
CN(CC(=O)Nc1cccc(F)c1)C(=O)c1csc2c1CCCC2	-2.7	-10.6	-0.2	0.2	33.0*	-4.8%
Cc1ccccc1OCC(O)CNCCOc1ccc(C(N)=O)cc1 (configuration not stated)	.	.	.	.	.	-5.7%
O=C(OCC(=O)N1CCN(C(=O)c2ccco2)CC1)c1ccc(S(=O)(=O)N2CCCCC2)cc1	-57.5*	-15.7	0.2	2.0	6.5	-3.2%
COc1ccc(/C=C/C(=O)OCC(=O)c2ccc(S(=O)(=O)N3CCCCC3)cc2)cc1OC	-54.6*	-7.3	0.4	-2.3	4.9	-3.4%
N#Cc1cc2c(nc1SCC(=O)Nc1sc3c(c1C#N)CCC3)CCC2	-42.4*	-0.7	0.2	-0.8	1.3	6.5%
CC1(c2cccc(Br)c2)NC(=O)N(CC(=O)Nc2ccc(F)cc2)C1=O (configuration not stated)	-30.7*	-5.5	-0.1	22.8	6.5	-4.9%
COC(=O)c1ccccc1NC(=O)c1c(Br)cnn1C	0.7	-2.9	-1.2	3.9	0.7	-2.2%
O=C(CN1CCC(n2nnc3cc(F)ccc32)CC1)Nc1ccccc1N1CCOCC1	-70.7*	-7.5	-1.8	-1.0	1.3	-2.5%
Cc1ccc(/C=C/c2onc(C)c2S(=O)(=O)N2CCC(C(=O)Nc3ccc(C)c(N(C)C)c3)CC2)cc1	-12.9	-3.2	0.2	2.9	3.9	-2.7%
COc1ccc(OC2CCN(S(=O)(=O)c3ccc(OC)cc3)CC2)cc1	-36.2*!	-2.1	-1.1	-5.9	35.3*	-0.4%
